The values that follow come from PubChem BioAssay AID434959 (Broad Institute, 2010).

Each structure is given as a SMILES string. The campaign covered roughly 30,000 compounds. About 110 (0.37%) were called active.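 The calls were made as follows: active = delta delta Cp rounded down to an integer at or above 3, about 3 SD of DMSO wells; inactive = the rest.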 Only a selection was taken, and actives are over-represented in it overall.

The test in a line: inhibitors of YB-1 gene expression, primary screen, cell-based, fluorescence (AID 434959).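 Also: higher means less YB-1 transcript or more CDIP transcript relative to DMSO.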 Particulars: U2OS, qRT-PCR YB-1 vs CDIP delta delta Cp, 16 h; hits give high values; zero = DMSO, each unit about twofold. A general note: Quantitative PCR measures a nucleic acid by following its amplification.
`C[C@H](CO)N1C[C@H](C)[C@@H](CN(C)Cc2ccc(Cl)c(Cl)c2)Oc2c(NC(=O)C3CCCCC3)cccc2C1=O`: the delta Cp (YB-1 minus CDIP) is -0.923 (inactive).

In the case of `COc1ccc(S(=O)(=O)Nc2cccc3c2O[C@@H](CN(C)C(=O)Nc2ccccc2)[C@@H](C)CN([C@@H](C)CO)C3=O)cc1`, the delta Cp (YB-1 minus CDIP) is -0.0223 (inactive).

Regarding `CC1(C)CC[C@]2(C(=O)O)CC[C@]3(C)C(=CCC4[C@@]5(C)CC[C@H](OC6O[C@H](CO)[C@@H](O)[C@H](O[C@@H]7O[C@H](CO)[C@@H](O)[C@H](O)[C@H]7O)[C@H]6O)C(C)(C)C5CC[C@]43C)[C@@H]2C1` (stereo partly specified), the delta Cp (YB-1 minus CDIP) is -0.209 (inactive).

As to `C[C@H]1CN([C@@H](C)CO)C(=O)Cc2cc(NC(=O)Nc3ccc(F)cc3)ccc2O[C@H]1CN(C)S(=O)(=O)c1ccccc1`, the delta Cp (YB-1 minus CDIP) is -0.124 (inactive).

On to `COc1ccc(S(=O)(=O)Nc2ccc3c(c2)CC(=O)N([C@H](C)CO)C[C@H](C)[C@H](CN(C)C(=O)Nc2ccccc2)O3)cc1`, for which the delta Cp (YB-1 minus CDIP) was 0.185 (inactive).

Regarding `Cc1ccc(-n2c(C)nc3sc4c(c3c2=O)CCC4)cc1`, the delta Cp (YB-1 minus CDIP) was 5.31 (active).

For `COc1ccc(NC(=O)O[C@H](c2ccc(OCCO)cc2)[C@@H](CCO)OC)cc1`, the delta Cp (YB-1 minus CDIP) was -1.3 (inactive).

As to `C[C@@H]1CN([C@H](C)CO)C(=O)c2cc(NC(=O)CCCN(C)C)ccc2O[C@H]1CN(C)Cc1ccc(C(=O)O)cc1`, the delta Cp (YB-1 minus CDIP) is -0.213 (inactive).

Regarding `C[C@@H]1CN([C@@H](C)CO)C(=O)CCCn2nncc2CO[C@H]1CN(C)C(=O)Nc1ccc(C(F)(F)F)cc1`, the delta Cp (YB-1 minus CDIP) is -0.177 (inactive).

In the case of `O=C(CCCCC(=O)N/N=C/c1ccc(C(F)(F)F)cc1)NO`, the delta Cp (YB-1 minus CDIP) is 0.349 (inactive).

For the compound `CCC/C=C/C(=O)OC1C(O)C23C(O)OC4(CCC5C6(C)CCC(OC7OC(C(=O)O)C(O)C(OC8OC(CO)C(O)C(O)C8OC8OC(C)C(O)C(O)C8OC8OCC(O)C(O)C8O)C7OC7OC(CO)C(O)C(O)C7O)C(C)(C)C6CCC5(C)C4(C)CC2OC(C)=O)C3CC1(C)C` (stereo unspecified), the delta Cp (YB-1 minus CDIP) is 3.51 (active).

On to `Oc1cc2c(cc1O)CN(C(=S)NCCc1ccc(Cl)cc1)CCC2`, for which the delta Cp (YB-1 minus CDIP) was 0.367 (inactive).

Take `Cc1noc(C)c1NC(=O)N(C)C[C@H]1Oc2c(NS(=O)(=O)c3cccs3)cccc2C(=O)N([C@@H](C)CO)C[C@@H]1C`: the delta Cp (YB-1 minus CDIP) was -0.0216 (inactive).

Turning to `C[C@@H]1CN([C@@H](C)CO)C(=O)c2cccc(NC(=O)Nc3ccc4c(c3)OCO4)c2O[C@H]1CN(C)C(=O)Nc1cccc2ccccc12`, the delta Cp (YB-1 minus CDIP) was 0.0736 (inactive).

`COc1cccc(NC(=O)N(C)C[C@@H]2OCc3cn(nn3)CCCC(=O)N([C@@H](C)CO)C[C@H]2C)c1`: the delta Cp (YB-1 minus CDIP) is 0.0991 (inactive).

For the compound `C/C=C(/C)C(=O)O[C@H]1CC(C)(C)C[C@H]2C3=CCC4[C@@]5(C)CC[C@H](O[C@@H]6O[C@H](C(=O)O)[C@@H](O[C@@H]7O[C@H](CO)[C@H](O)[C@H](O)[C@H]7O[C@@H]7O[C@H](CO)[C@@H](O)[C@H](O)[C@H]7O)[C@H](O)[C@H]6O[C@@H]6O[C@@H](C)[C@H](O)[C@@H](O)[C@H]6O)C(C)(C)C5CC[C@@]4(C)[C@]3(C)[C@@H](O)[C@@H](O)[C@@]12CO` (stereo partly specified), the delta Cp (YB-1 minus CDIP) was 10.3 (active).

For the compound `CNC[C@@H]1Oc2ncc(-c3ccc(F)cc3)cc2C(=O)N([C@H](C)CO)C[C@@H]1C`, the delta Cp (YB-1 minus CDIP) was -0.148 (inactive).

With `C[C@@H]1CN([C@@H](C)CO)C(=O)Cc2cc(NC(=O)Nc3cccc4ccccc34)ccc2O[C@@H]1CN(C)CC1CCCCC1`, the delta Cp (YB-1 minus CDIP) was 0.088 (inactive).

For the compound `CC1=COC(O[C@@H]2O[C@H](CO)[C@@H](O)[C@H](O)[C@H]2O)C2C1CC(O)C2CO` (stereo partly specified), the delta Cp (YB-1 minus CDIP) was -0.367 (inactive).

Regarding `C/C=C(/C)C(=O)O[C@H]1CC(C)(C)C[C@H]2C3=CCC4[C@@]5(C)CC[C@H](O[C@@H]6O[C@H](C(=O)O)[C@@H](O[C@@H]7O[C@H](CO)[C@H](O)[C@H](O)[C@H]7O[C@@H]7O[C@H](CO)[C@@H](O)[C@H](O)[C@H]7O)[C@H](O)[C@H]6O[C@@H]6O[C@@H](C)[C@H](O)[C@@H](O)[C@H]6O)C(C)(C)C5CC[C@@]4(C)[C@]3(C)[C@@H](OC(C)=O)[C@@H](O)[C@@]12COC(C)=O` (stereo partly specified), the delta Cp (YB-1 minus CDIP) is -0.219 (inactive).

On to `C[C@H]1CN([C@@H](C)CO)C(=O)Cc2cc(NC(=O)Cn3cnnn3)ccc2O[C@H]1CN(C)Cc1ccc(C(=O)O)cc1`, for which the delta Cp (YB-1 minus CDIP) is -0.00589 (inactive).

On to `C[C@@H]1CN([C@H](C)CO)C(=O)c2cccc(NS(=O)(=O)c3ccc(F)cc3)c2O[C@@H]1CN(C)C(=O)Nc1ccc(C(F)(F)F)cc1`, for which the delta Cp (YB-1 minus CDIP) was -0.00681 (inactive).

With `CCCN(C)C[C@@H]1OCCCC[C@@H](C)Oc2ccc(NC(=O)CCCN(C)C)cc2C(=O)N([C@H](C)CO)C[C@@H]1C`, the delta Cp (YB-1 minus CDIP) is -0.0474 (inactive).

In the case of `C/C(=C\CC[C@H](CO)[C@@H]1CC[C@]2(C)C3=C(CC[C@@]12C)[C@@]1(C)CCC(=O)C(C)(C)C1CC3)C(=O)O` (stereo partly specified), the delta Cp (YB-1 minus CDIP) is -0.0322 (inactive).

On to `Cc1noc(C)c1S(=O)(=O)Nc1ccc2c(c1)C(=O)N([C@@H](C)CO)C[C@H](C)[C@H](CN(C)Cc1ccc(C(=O)Nc3ccccc3N)cc1)O2`, for which the delta Cp (YB-1 minus CDIP) was -0.223 (inactive).

As for `CC1(C)C2CC[C@]3(C)C(C(=O)C=C4[C@@H]5C[C@@](C)(C(=O)O)CC[C@]5(C)CC[C@]43C)[C@@]2(C)CC[C@@H]1O` (stereo partly specified), the delta Cp (YB-1 minus CDIP) was 0.127 (inactive).

`C[C@H]1CN([C@@H](C)CO)C(=O)c2cc(NC(=O)CCC(F)(F)F)ccc2O[C@H]1CN(C)Cc1ccc(C(=O)O)cc1`: the delta Cp (YB-1 minus CDIP) is -0.0494 (inactive).

As to `Cc1ncc(CO)c(/C=N/NC(=O)c2ccc(C(=O)NO)cc2)c1O`, the delta Cp (YB-1 minus CDIP) was 0.181 (inactive).

On to `CCOC(=O)c1cc(=O)c2ccc(OCc3ccccc3)cc2o1`, for which the delta Cp (YB-1 minus CDIP) is 0.522 (inactive).

For `C[C@H]1CN([C@@H](C)CO)C(=O)c2cc(NC(=O)C3CCCCC3)ccc2O[C@H]1CN(C)S(=O)(=O)c1cn(C)cn1`, the delta Cp (YB-1 minus CDIP) is -0.0642 (inactive).

As for `Oc1ccc2c(c1)OCC1c3cc4c(cc3OC21)OCO4` (stereo unspecified), the delta Cp (YB-1 minus CDIP) is 0.271 (inactive).
